Results filed as inconclusive are left out. Active and inactive are the calls of the source. Unless noted, calls come from the whole dose curve; as a rule, active = well fitted cell-killing curve with a large enough effect; inconclusive = small, poorly fitted or top-dose-only effect; inactive = flat fitted curve, though single readings scatter.
Tests used:
[1] = Cell Viability - LYMP2-006 (AID 978); note: nearly all actives have a fitted effect of over 60% in size; note: potency is the fitted concentration of half-maximal effect
How it was run: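 Human lymphoblastoid cells (LYMP2-006), 2500/well in complete medium, were treated with compound for 24 hr at 37 C. Cellular ATP was read by CellTiter-Glo luminescence after 30 min, and AC50 values came from Hill-equation fits of concentration-response data.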

[2] = Cell Viability - LYMP2-007 (AID 979);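 note: cells exposed to compound for 24 h before reading; nearly all actives have a fitted effect of over 60% in size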
How it was run: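 Human lymphoblastoid LYMP2-007 cells (2500/well) preincubated 5 h at 37 C, then treated 24 h at 37 C in complete medium. Viability by CellTiter-Glo ATP luminescence after 30 min at room temperature; AC50 from Hill fits.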

[3] = Cell Viability - LYMP2-008 (AID 980); note: nearly all actives have a fitted effect of over 60% in size; note: potency is the fitted concentration of half-maximal effect
How it was run: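 LYMP2-008 lymphoblastoid cells (2500/well) plated 5 h, then treated 24 h at 37 C in complete medium. Viability read as intracellular ATP by CellTiter-Glo luminescence after 30 min at room temperature; AC50 from Hill fits.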

[4] = Cell Viability - LYMP2-010 (AID 981); note: nearly all actives have a fitted effect of over 55% in size; note: potency is the fitted concentration of half-maximal effect
How it was run: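 Human lymphoblastoid LYMP2-010 cells (2500/well) treated 24 h at 37 C in complete medium; viability read as intracellular ATP by CellTiter-Glo luminescence. AC50 from Hill fits of concentration-response data; tetraoctylammonium bromide positive control.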

[5] = Cell Viability - LYMP2-012 (AID 982);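 note: cellular ATP by luciferase luminescence where a drop means cytotoxicity; cells exposed to compound for one day before reading; nearly all actives have a fitted effect of over 55% in size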
[6] = Cell Viability - LYMP2-014 (AID 983); note: nearly all actives have a fitted effect of over 50% in size; note: potency is the fitted concentration of half-maximal effect
How it was run: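 LYMP2-014 human lymphoblastoid cells, 2500/well, treated 24 h at 37 C in complete medium; viability by CellTiter-Glo ATP luminescence after 30 min at room temperature. AC50 from Hill fits of qHTS concentration-response; tetraoctylammonium bromide positive control.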

[7] = Cell Viability - LYMP2-016 (AID 984); note: nearly all actives have a fitted effect of over 55% in size
How it was run: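 Human lymphoblastoid LYMP2-016 cells, 2500 per well, treated with compounds for 24 h at 37 C. Viability read as intracellular ATP by CellTiter-Glo luminescence after 30 min at room temperature; AC50 from Hill fits of concentration-response.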

[8] = Cell Viability - LYMP2-020 (AID 986); note: series mostly up to about 92 µM; nearly all actives have a fitted effect of over 55% in size
How it was run: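 Human lymphoblastoid LYMP2-020 cells (2500/well) preincubated 5 h at 37 C, then treated 24 h at 37 C. Viability measured as intracellular ATP by CellTiter-Glo luminescence after 30 min at room temperature; AC50 from Hill fits.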

[9] = Cell Viability - LYMP2-022 (AID 987); note: nearly all actives have a fitted effect of over 55% in size; note: potency is the fitted concentration of half-maximal effect
How it was run: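 LYMP2-022 lymphoblastoid cells (2500/well, complete medium) were treated with compounds for 24 hours at 37 C; intracellular ATP was then read by CellTiter-Glo luminescence after 30 min at room temperature. AC50 values were derived from Hill-equation fits.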

[10] = Cell Viability - LYMP2-024 (AID 988); note: nearly all actives have a fitted effect of over 60% in size; note: potency is the fitted concentration of half-maximal effect
How it was run: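 Human lymphoblastoid LYMP2-024 cells (2500/well) rested 5 hr, then treated with compound for 24 hr at 37 C in complete medium. Viability was measured as intracellular ATP by CellTiter-Glo luminescence. AC50 values came from Hill-equation fits.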

[11] = Cell Viability - LYMP2-026 (AID 989); note: nearly all actives have a fitted effect of over 50% in size
How it was run: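 Human lymphoblastoid LYMP2-026 cells, 2500/well, exposed to compound 24 h at 37 C in complete medium. Viability as intracellular ATP by CellTiter-Glo luminescence; AC50 from Hill fits of qHTS concentration-response.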

[12] = Cell Viability - LYMP1-002 - Assay at 24 hr (AID 993); note: potency is the fitted concentration of half-maximal effect
How it was run: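 Human lymphoblastoid LYMP1-002 cells (2500/well) treated 24 h at 37 °C; viability as intracellular ATP by CellTiter-Glo luminescence. Tetraoctylammonium bromide as positive control; AC50 from Hill-equation fits of qHTS concentration-response.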

[13] = qHTS Assay for Identification of Small Molecule Inducers of Hypoxia Response (AID 2120; active = well fitted curve in the direction sought with a large enough effect in the signal ratio, with a control signal flat, not every such curve was filed as active; the % refers to the signal ratio)
How it was run: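 HRE-bla ME-180 cells in Opti-MEM with 0.5% dialyzed FBS, pre-plated 4-5 h, then compound titration for 17 h at 37 degrees Celsius. CCF4 loaded 2.5 h at room temperature; 460/530 nm ratio gave %Activity and AC50 for induction.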

[14] = Cell Viability - LYMP2-018 (AID 985);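 note: compound exposure lasted 24 hr at 37 °C; nearly all actives have a fitted effect of over 50% in size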; note: potency is the fitted concentration of half-maximal effect
How it was run: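 Human lymphoblastoid LYMP2-018 cells, 2500/well, settled 5 hr at 37 C then exposed to compound 24 hr at 37 C; intracellular ATP measured by CellTiter-Glo luminescence. AC50 from Hill-equation concentration-response fits.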

[15] = Cell Viability - LYMP1-002 - Assay at 40 hr (AID 994); note: nearly all actives have a fitted effect of over 60% in size; note: potency is the fitted concentration of half-maximal effect
How it was run: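 LYMP1-002 human lymphoblastoid cells (2500/well, complete medium) were treated with compounds for 40 hr at 37 C. Intracellular ATP was measured by CellTiter-Glo luminescence, and AC50 values came from Hill-equation fits of concentration-response data; tetraoctylammonium bromide was the positive control.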

[16] = Cell Viability - LYMP2-002 (AID 977);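 note: compound exposure lasted 24 h at 37 °C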; note: potency is the fitted concentration of half-maximal effect
How it was run: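 Cytotoxicity is scored as concentration-dependent loss of cellular ATP in a human lymphoblastoid line after 24 hr compound treatment at 37 C. AC50 is obtained by modelling concentration-response data with the Hill equation.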

[17] = biological target: Estrogen receptor (Homo sapiens) (UniProt P03372); experiment: qHTS assay for small molecule antagonists of estrogen receptor alpha signaling (AID 588513; active = well fitted curve in the direction sought with a large enough effect in the signal ratio, with a control signal flat, not every such curve was filed as active; the % refers to the signal ratio)
How it was run: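 ER-alpha-UAS-bla GripTite HEK 293 cells in 2% charcoal/dextran-treated FBS medium; compounds titrated (1:2, duplicate), then stimulated with 0.5 nM 17-beta-estradiol for 18 h at 37C. CCF4 beta-lactamase fluorescence; Hill-fit IC50 and efficacy.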

[18] = biological target: Estrogen receptor (Homo sapiens) (UniProt P03372); experiment: qHTS assay for small molecule agonists of estrogen receptor alpha signaling (AID 588514; calls by dose curve; note: nearly all actives have a fitted effect of over 70% in size)
How it was run: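 ER-alpha-UAS-bla GripTite HEK293 cells, 5000/well in 2% charcoal/dextran-stripped FBS medium, treated with compound titrations 18 h at 37 C. CCF4 beta-lactamase read by fluorescence after 2 h RT; normalised to 20 nM 17-beta-estradiol (100%) and DMSO (0%), Hill fit for EC50 and efficacy.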

[19] = biological target: Androgen receptor (Homo sapiens) (UniProt P10275); experiment: qHTS assay for small molecule antagonists of androgen receptor signaling (AID 588516; active = well fitted curve in the direction sought with a large enough effect in the signal ratio, with a control signal flat, not every such curve was filed as active; the % refers to the signal ratio)
How it was run: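 AR-UAS-bla GripTite HEK 293 cells (2000/well) treated with compound titrations plus 10 nM R1881 for 16 h at 37C. Beta-lactamase read by CCF4 FRET (460/530 nm); IC50 from Hill fits, normalized to R1881 and DMSO control wells.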

Measured: Potency

Sequence of Estrogen receptor (Homo sapiens) (P03372 whole entry, looked up): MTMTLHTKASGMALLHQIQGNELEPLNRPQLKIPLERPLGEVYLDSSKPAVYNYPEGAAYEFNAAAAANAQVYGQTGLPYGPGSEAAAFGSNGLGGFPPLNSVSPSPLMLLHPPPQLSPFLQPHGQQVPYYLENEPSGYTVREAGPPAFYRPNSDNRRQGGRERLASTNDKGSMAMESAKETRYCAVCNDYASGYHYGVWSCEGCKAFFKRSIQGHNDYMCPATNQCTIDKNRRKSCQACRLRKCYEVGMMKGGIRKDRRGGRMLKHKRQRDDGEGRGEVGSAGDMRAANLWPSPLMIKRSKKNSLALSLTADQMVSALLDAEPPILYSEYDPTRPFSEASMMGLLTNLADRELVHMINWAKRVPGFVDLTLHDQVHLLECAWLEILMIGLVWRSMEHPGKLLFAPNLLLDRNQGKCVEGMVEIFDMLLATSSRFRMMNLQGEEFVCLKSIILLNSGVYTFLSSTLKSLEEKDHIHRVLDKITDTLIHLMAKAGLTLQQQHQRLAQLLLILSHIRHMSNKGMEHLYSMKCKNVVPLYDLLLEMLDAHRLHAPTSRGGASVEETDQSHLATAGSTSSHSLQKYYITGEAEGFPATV
Sequence of Androgen receptor (Homo sapiens) (P10275 whole entry, looked up): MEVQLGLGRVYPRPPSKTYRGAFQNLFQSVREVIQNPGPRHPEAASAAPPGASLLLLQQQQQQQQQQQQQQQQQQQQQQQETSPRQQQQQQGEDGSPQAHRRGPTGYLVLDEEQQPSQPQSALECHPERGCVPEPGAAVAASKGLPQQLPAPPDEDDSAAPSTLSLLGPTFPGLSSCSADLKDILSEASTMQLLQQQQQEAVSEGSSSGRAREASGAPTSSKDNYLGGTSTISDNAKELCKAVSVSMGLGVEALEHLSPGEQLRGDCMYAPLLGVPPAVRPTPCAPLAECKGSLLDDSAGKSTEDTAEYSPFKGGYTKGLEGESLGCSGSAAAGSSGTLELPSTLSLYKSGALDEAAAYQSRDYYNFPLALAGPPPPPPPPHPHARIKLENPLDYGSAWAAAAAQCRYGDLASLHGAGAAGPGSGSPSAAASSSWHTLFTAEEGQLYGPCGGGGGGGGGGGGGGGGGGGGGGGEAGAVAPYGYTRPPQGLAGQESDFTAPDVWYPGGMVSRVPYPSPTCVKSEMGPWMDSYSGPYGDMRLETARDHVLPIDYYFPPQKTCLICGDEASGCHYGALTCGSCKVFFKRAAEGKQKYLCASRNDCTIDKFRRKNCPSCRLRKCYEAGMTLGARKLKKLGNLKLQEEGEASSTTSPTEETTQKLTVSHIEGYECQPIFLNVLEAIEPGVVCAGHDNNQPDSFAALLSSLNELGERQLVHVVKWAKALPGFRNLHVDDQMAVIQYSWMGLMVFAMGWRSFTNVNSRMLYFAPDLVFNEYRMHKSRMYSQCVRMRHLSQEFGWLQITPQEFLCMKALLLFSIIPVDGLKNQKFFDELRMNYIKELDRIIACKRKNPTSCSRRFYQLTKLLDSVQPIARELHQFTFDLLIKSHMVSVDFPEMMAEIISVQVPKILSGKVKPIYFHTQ

S=C([S-])NCCNC(=S)[S-].[Zn+2]
not listed: [14] | [15] | [16] | [17] | [18] | [19]
inactive: all other assays above

CC(O)COC(C)(C)C (stereo unspecified)
not listed: [2] | [4] | [7] | [16] | [17] | [18] | [19]
inactive: all other assays above

CCC(C)=O
not listed: [3] | [4] | [17] | [18] | [19]
inactive: all other assays above

CC1=C(/C=C/C(C)=C/C=C/C(C)=C\C=O)C(C)(C)CCC1
inactive: [13]
active: [16] 50.1 µM | [1] 50.1 µM | [3] 50.1 µM | [4] 39.8 µM | [6] 63.1 µM | [14] 50.1 µM | [9] 39.8 µM | [10] 31.6 µM | [12] 63.1 µM | [15] 50.1 µM

Cc1cccc(Br)c1
not listed: [3] | [16] | [17] | [18] | [19]
inactive: all other assays above

Nc1ccccc1S(=O)(=O)O
not listed: [3] | [17] | [18] | [19]
inactive: all other assays above

Nc1c(Cl)cc(Cl)cc1Cl
not listed: [3] | [17] | [18] | [19]
inactive: all other assays above

C[C@@H]1O[C@@H](O[C@@H]2[C@@H](O)[C@H](OCCc3ccc(O)c(O)c3)O[C@H](CO[C@@H]3O[C@H](CO)[C@@H](O)[C@H](O)[C@H]3O)[C@H]2OC(=O)/C=C/c2ccc(O)c(O)c2)[C@H](O)[C@H](O)[C@H]1O
not listed: [4] | [15] | [16] | [17] | [18] | [19]
inactive: all other assays above

Cc1cccc2cccnc12
not listed: [15] | [16] | [17] | [18] | [19]
inactive: all other assays above

COCCOC(=O)c1ccccc1C(=O)OCCOC
not listed: [2] | [17] | [18] | [19]
inactive: all other assays above

CCCCOCCOCCSC#N
not listed: [3] | [12] | [17] | [18] | [19]
inactive: all other assays above

BrC/C=C/CBr
not listed: [15] | [16] | [17] | [18] | [19]
inactive: all other assays above

Nc1ccccc1[N+](=O)[O-]
not listed: [3] | [4] | [14] | [17] | [18] | [19]
inactive: all other assays above

C=C(C)C(=O)OC
not listed: [3] | [7] | [17] | [18] | [19]
inactive: all other assays above

C=Cc1ccccn1
not listed: [3] | [7] | [16] | [17] | [18] | [19]
inactive: all other assays above

CCCCC(CC)CNCC(CC)CCCC (stereo unspecified)
not listed: [3] | [4] | [17] | [18] | [19]
inactive: all other assays above

CCCCCCCCN
not listed: [3] | [4] | [7] | [12] | [17] | [18] | [19]
inactive: all other assays above

C=CCCCCCCC=C
not listed: [12] | [16] | [17] | [18] | [19]
inactive: all other assays above

CC1CCCO1 (stereo unspecified)
not listed: [3] | [17] | [18] | [19]
inactive: all other assays above

O=[N+]([O-])c1ccc(NCCO)c(OCCO)c1
not listed: [15] | [16] | [17] | [18] | [19]
inactive: all other assays above

CC(=O)C1(C)CC2=C(CCCC2(C)C)CC1C (stereo unspecified)
not listed: [16] | [17] | [18] | [19]
inactive: all other assays above

N#CC1(O)CCCCC1
not listed: [2] | [7] | [17] | [18] | [19]
inactive: all other assays above

NCCCCCCN
not listed: [3] | [4] | [7] | [15] | [17] | [18] | [19]
inactive: all other assays above

CC(=O)c1ccccn1
not listed: [3] | [12] | [17] | [18] | [19]
inactive: all other assays above

CCC(=O)/C=C/C1C(C)=CCCC1(C)C (stereo unspecified)
active: [4] 50.1 µM
not listed: [2] | [5] | [9] | [10] | [17] | [18] | [19]
inactive: all other assays above

Cc1c(N)cccc1N
not listed: [16] | [17] | [18] | [19]
inactive: all other assays above

Cc1ccccc1C(=O)O
not listed: [2] | [12] | [15] | [17] | [18] | [19]
inactive: all other assays above

Cc1ccc(C(=O)O)cc1
not listed: [2] | [14] | [16] | [17] | [18] | [19]
inactive: all other assays above

CSCCC=O
not listed: [2] | [17] | [18] | [19]
inactive: all other assays above

Clc1ccccn1
not listed: [2] | [4] | [17] | [18] | [19]
inactive: all other assays above

O=[N+]([O-])c1ccc(Cl)cc1Cl
not listed: [2] | [12] | [17] | [18] | [19]
inactive: all other assays above

c1ccc(Oc2ccccc2)cc1
not listed: [4] | [7] | [14] | [16] | [17] | [18] | [19]
inactive: all other assays above

CC(C)(C)OCC1CO1 (stereo unspecified)
not listed: [2] | [17] | [18] | [19]
inactive: all other assays above

Cc1ccc(C)c(O)c1
not listed: [3] | [17] | [18] | [19]
inactive: all other assays above

C=CC(=O)OCCCC
not listed: [4] | [16] | [17] | [18] | [19]
inactive: all other assays above

CN(C)CCCNCCCN
not listed: [4] | [5] | [13] | [19]
inactive: all other assays above

O=C(O)CCSSCCC(=O)O
not listed: [13]
inactive: all other assays above

CC(=C/C=C/C(C)=C/C=C/C=C(C)/C=C/C=C(C)/C=C/C(=O)O)/C=C/C(=O)O
not listed: [2] | [13] | [18]
inactive: all other assays above

Nc1cccc(S(=O)(=O)O)c1
not listed: [13] | [19]
inactive: all other assays above

Source: PubChem BioAssay (NCATS)
